Assay outcomes deposited in PubChem BioAssay by National Center for Advancing Translational Sciences (NCATS).
KB-3-1 cytotox = KB-3-1 parental cell cytotoxicity; Potency, µM (highest dose often 46.1 µM), hits mostly cytotoxic; 400,000 compounds, 1.4% hits; KB-3-1 viability, CellTiter-Glo ATP luminescence, 72 h; AID 1347075; further: nearly all actives have a fitted effect of over 60% in size
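72 h, 37 °C compound treatment of KB-3-1 parental cells; CellTiter-Glo added, 10 min, luminescence read. Data corrected against DMSO-only plates and normalized before curve fitting.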
KB-V1 MDR tox = kills drug-selected multidrug resistant KB-V1 cells | KB-V1 MDR cells viability, CellTiter-Glo, 72 h | Potency, µM (doses to about 46.1 µM), most hits filed as cytotoxic | 400,000 compounds, 3.4% hits | AID 1347076; further: nearly all actives have a fitted effect of over 60% in size
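Compound-treated KB-V1 multidrug-resistant cells, 72 h, 37 degrees C; viability by CellTiter-Glo. Fitted qHTS curves give the values.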
MCF10A rerep = inducers of DNA re-replication in MCF 10A breast cells | MCF 10A DNA re-replication, Hoechst nuclear intensity, 48 h | Potency, µM (titrated, usually from 46.1 µM), most hits filed as activators | 350,000 compounds, 2.9% hits | AID 624296; further: nearly all actives have a fitted effect of over 50% in size
SW480 rereplic = DNA re-replication induction in SW480 cells; 340,000 compounds, 1.8% hits; AID 624297; SW480 DNA re-replication, Hoechst DNA content imaging, 48 h; Potency, µM (top dose mostly 46.1 µM), usual class: activators; further: nearly all actives have a fitted effect of over 55% in size
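Image-based DNA-content assay: after two days of treatment, nuclei were labelled with the DNA dye Hoechst and imaged, and hits were compounds raising the count of nuclei showing high fluorescence intensity.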
ELG1 DNA repair = ELG1-dependent DNA repair inhibition | HEK293T ELG1-luciferase reporter, luminescence, 16 h; DNA damage induced by 5-fluorouridine | Potency, µM (top dose mostly 46.1 µM), usual class: inhibitors | 330,000 compounds, 2.3% hits | AID 504467; further: nearly all actives have a fitted effect of over 55% in size
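5-Fluorouridine DNA damage + compound/DMSO, 2,000 cells/well, 16 h, 37 °C/5% CO2. ONE-Glo, 30 min RT, luminescence. Readout = decrease in reporter signal.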
Hits are given with their value; - = inactive; ? = inconclusive; . = not tested or not shown; [ ] = remark or other dose. A selection: hits, their analogues and other compounds. The true share with any hit is near 8.1%. The call rests on the fitted dose curve; in most records, active means well fitted curve in the direction sought with a large enough effect; inconclusive means small, poorly fitted or top-dose-only effect, or another doubt; inactive means no such curve, though single readings can be large; an effect the other way counts as inactive or inconclusive.

SMILES	KB-3-1 cytotox	KB-V1 MDR tox	MCF10A rerep	SW480 rereplic	ELG1 DNA repair
O=C(c1cccn2c(=O)c3ccc(Cl)cc3nc12)N1CCN(Cc2ccc3c(c2)OCO3)CC1	-	-	16µM	16µM	-
COc1ccc(-c2cc(C(=O)Nc3sc4c(c3C#N)CCCC4)no2)cc1OC	-	-	.	.	.
Cc1c(C(=O)NCc2ccccc2)oc2ccc(S(=O)(=O)N3CCCC3)cc12	-	-	-	-	14.6µM
O=C(CSc1ncnc2nc[nH]c12)N1CCN(c2ccc(Cl)cc2)CC1	18.4µM	?	-	-	18.4µM
O=C(NNc1ccc(-c2csnn2)cc1)c1ccccc1C(F)(F)F	-	-	-	-	-
CCOC(=O)CN1CCc2c(C)nc3c(-c4ccc(OC)c(OC)c4)cnn3c21	-	8.2µM	?	?	-
O=C(CSc1nnc(-c2ccccc2)n1-c1ccccc1)NCc1ccco1	-	?	-	-	-
O=C(Nc1ccc2nc3n(c(=O)c2c1)CCCCC3)c1cc([N+](=O)[O-])ccc1F	?	-	15µM	16µM	?
COC(=O)c1nc(-c2ccccc2)oc1N(C)C	-	16µM	-	-	-
Cc1n[nH]c(=S)n1/N=C/c1cccc(OCc2ccccc2)c1	-	-	?	-	-
Cc1cccc(CCN(CC(=O)NC2CCCCC2)C(=O)c2csnn2)c1	-	-	-	-	-
CCCCn1c(SCC(=O)Nc2ccccc2C(F)(F)F)nc2ccsc2c1=O	-	2.59µM	-	-	?
O=C(NCCCCl)C1CC(=O)N(CCc2ccc(F)cc2)C1 (configuration not stated)	-	?	-	?	-
CN(Cc1ccc(Cl)cc1)C(=O)CCl	16µM	?	?	?	?
CSCCOC(=O)C1=C(C)NC(=O)NC1c1ccc2c(c1)OCO2 (configuration not stated)	-	-	-	-	-
CCCCn1c(N)c(N(CC(C)C)C(=O)c2cc3c(s2)CCCCC3)c(=O)[nH]c1=O	-	-	-	7.3µM	-
Cc1cc2cc(C#N)c(SCC(=O)Nc3nonc3C)nc2cc1C	-	-	15µM	?	?
Cc1cc2c(cc1C)NC(c1c(C)n(C)n(-c3ccccc3)c1=O)C1=C(CC(C)(C)CC1=O)N2 (configuration not stated)	-	-	11µM	-	-
O=C(c1ccco1)N1CCN(Cc2cc(=O)c(OCc3ccccc3)co2)CC1	-	-	-	?	-
O=S(=O)(c1ccccc1)N1N=C(c2cccs2)CC1c1ccc(F)cc1 (configuration not stated)	?	-	-	?	-
COc1ccc(S(=O)(=O)N(CC(=O)O)c2ccccc2)cc1	-	-	3.66µM	-	-
Cc1cc(C(=O)CN2CCN(CC(=O)Nc3ccc(F)cc3)CC2)c(C)n1C1CC1	-	?	-	-	-
O=S(=O)(Nc1ccc2c(c1)OCCO2)c1ccc(F)cc1	-	-	-	-	-
COc1ccccc1C(=O)N1CCN(Cc2c[nH]c3ccccc23)CC1	-	-	-	-	?
CCOC(=O)N1CCN(S(=O)(=O)c2ccc(F)c(C(=O)Nc3cccc(C)c3C)c2)CC1	-	-	-	-	-
SMILES	KB-3-1 cytotox	KB-V1 MDR tox	MCF10A rerep	SW480 rereplic	ELG1 DNA repair
Cc1nc2cc(C)c(C)cc2s1	-	-	-	-	-
COc1ccc(C(=O)/C=C/c2cn(CC(O)CN3CCN(C)CC3)c3ccccc23)cc1OC (configuration not stated)	-	-	10.3µM	23.1µM	?
Cc1ccc(Nc2nc(N)nc(CN3CCN(Cc4ccc5c(c4)OCO5)CC3)n2)cc1Cl	21µM	?	?	-	?
COc1ccc(S(=O)(=O)N2CCc3ccccc32)cc1C(=O)NCCc1ccccn1	-	-	-	-	18µM
Cc1cc(NC(=O)COC(=O)c2ccc(S(=O)(=O)N3CCCc4ccccc43)cc2)no1	14.6µM	?	9.2µM	14.6µM	?
Cc1nc(N2CCCCC2)c2c(-c3cccs3)csc2n1	-	-	21µM	-	?
O=C(COc1ccc2ccccc2c1)Nc1ccc(O)c(-c2nc3ccccc3o2)c1	-	?	.	.	.
c1ccc(-c2nc(NCc3ccco3)c3oc4ccccc4c3n2)cc1	-	?	16µM	-	-
